# Results published in PubChem BioAssay (EPA / NIEHS).
# Results filed as inconclusive are left out. Activity calls are given as the source filed them. The calls were made as follows, unless noted: active = hit-call score of the fitted dose curve at least 0.9, where 1 is the maximum; inactive = score below 0.9.
# Key:
# [1] = APR_HepG2_CellCycleArrest_1hr: Apredica 1-hour HepG2 Assay for Cell Cycle Arrest (AID 2282666); conditions: high-content imaging, actives raise or lower the signal
# Summary of the method: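 Cell cycle arrest scored from nuclear DNA content (Hoechst 33342) using high-content imaging of fixed HepG2 cells after 1 h treatment across 0.39–200 uM, in duplicate. Gain or loss fitted relative to 0.5% DMSO.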
# [2] = ACEA_ER_80hr: ACEA Biosciences xCELLigence Real-Time Cell Analysis on Estrogen Receptor Agonism for Proliferation (AID 2282667; active = hit-call score of the fitted dose curve at least 0.9, where 1 is the maximum); conditions: T47D proliferation, impedance (xCELLigence), 80 h
# Summary of the method: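 Real-time electrical impedance tracked growth of the human breast line T47D, with the 80 h post-dosing value used. Dosing spanned eight 1:4 steps down from a 100 uM final top concentration, run in duplicate.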
# [3] = APR_HepG2_CellLoss_1hr: Apredica 1-hour HepG2 Assay for Cell Loss (AID 2282668); conditions: high-content imaging;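 also: curves fitted both ways against DMSO so gain or loss of cells counts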
# Summary of the method: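 Cell number comes from high-content imaging of Hoechst-labelled nuclei in fixed HepG2 cells. Cells were exposed for 1 h to ten concentrations from 0.39 to 200 uM in 0.5% DMSO. Gain or loss was fitted against DMSO controls.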
# [4] = APR_HepG2_NuclearSize_1hr: Apredica 1-hour HepG2 Assay for Nuclear Size (AID 2282670); conditions: high-content imaging, actives raise or lower the signal
# Summary of the method: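 Nuclear size measured by high-content imaging of Hoechst 33342 nuclear stain after formaldehyde fixation; human HepG2 line exposed 1 hr to compounds at 0.39–200 uM in 0.5% DMSO, with bidirectional curve fitting relative to DMSO.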
# [5] = APR_HepG2_p53Act_1hr: Apredica 1-hour HepG2 Assay for p53 Activation (AID 2282671); conditions: high-content imaging, actives raise or lower the signal
# Summary of the method: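 After 1 h exposure (0.39–200 uM, 0.5% DMSO final, duplicates), fixed HepG2 cells were labelled with anti-p53 antibody plus Hoechst nuclear stain. Fluorescence quantified by automated 20x imaging; changes fitted in both directions against DMSO.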
# [6] = APR_HepG2_P-H2AX_1hr: Apredica 1-hour HepG2 Assay for H2AX Phosphorylation (AID 2282673); conditions: high-content imaging, actives raise or lower the signal
# Summary of the method: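 Phospho-H2A.x immunofluorescence (1:200, FITC secondary) plus Hoechst nuclear stain, quantified by high-content imaging in HepG2 after 1 hr compound exposure. Ten concentrations, 0.39 to 200 uM, in duplicate with 0.5% DMSO; fit both directions against DMSO.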
# [7] = APR_HepG2_MitoMass_1hr: Apredica 1-hour HepG2 Assay for Mitochondrial Mass (AID 2282674); conditions: high-content imaging, actives raise or lower the signal
# Summary of the method: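 Mitochondrial mass is taken from MitoTracker Red CMXRos (250 nM, 30 min, pre-fixation) fluorescence imaged at 20x in HepG2 cells. Exposure lasted 1 hr across ten concentrations, 0.39 to 200 uM, 0.5% DMSO; DMSO baseline, bidirectional fitting.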
# [8] = APR_HepG2_CellCycleArrest_24hr: Apredica 24-hour HepG2 Assay for Cell Cycle Arrest (AID 2282905); conditions: imaging, actives raise or lower the signal;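 also: cell cycle arrest scored as ratio of 2N to 4N nuclear DNA content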
# Summary of the method: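 Readout: Hoechst 33342 nuclear DNA content by high-content fluorescent imaging, six images/well, 20x. Human HepG2 liver cells, 24 hr compound exposure, 0.39–200 uM, final DMSO 0.5% v/v. Gain or loss fitted relative to DMSO baseline.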
# [9] = APR_HepG2_CellLoss_24hr: Apredica 24-hour HepG2 Assay for Cell Loss (AID 2282908); conditions: high-content imaging;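 as to AC50: fit in both directions so a hit may be cell loss or gain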
# Summary of the method: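 Read-out: Hoechst 33342-stained nuclei counted by automated fluorescence imaging after formaldehyde fixation and Triton permeabilization. Ten concentrations, 0.39 to 200 uM, duplicate wells, 0.5% DMSO final. Gain or loss of signal fitted relative to DMSO baseline.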
# [10] = APR_HepG2_MicrotubuleCSK_24hr: Apredica 24-hour HepG2 Assay for Microtubule CSK Stabilty (AID 2282909); conditions: HepG2 microtubule cytoskeleton imaging, actives raise or lower the signal
# Summary of the method: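 Read-out: alpha-tubulin immunofluorescence intensity by automated high-content imaging of fixed HepG2 cells after 24 h compound treatment. Ten concentrations, 0.39 to 200 uM, in duplicate; DMSO 0.5% v/v. Taxol positive control; DMSO-normalized bidirectional curve fitting.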
# [11] = APR_HepG2_MitoticArrest_24hr: Apredica 24-hour HepG2 Assay for Mitotic Arrest (AID 2282910); conditions: high-content imaging, actives raise or lower the signal
# Summary of the method: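 HepG2, 24 hr dosing, 0.39–200 uM, 0.5% DMSO final. Formaldehyde-fixed, Triton-permeabilised, anti-phospho-histone H3 plus Hoechst. ArrayScan imaging at 20x; bidirectional fit vs DMSO baseline.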
# [12] = APR_HepG2_MitoMembPot_24hr: Apredica 24-hour HepG2 Assay for Mitochondrial Membrane Potential (AID 2282911); conditions: imaging, actives raise or lower the signal
# Summary of the method: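 Cells are dosed for 24 hr across 0.39 to 200 uM with solvent held at 0.5% DMSO. They are then stained with 250 nM MitoTracker Red CMXRos for 30 min, fixed in 3.7% formaldehyde and imaged.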
# [13] = APR_HepG2_MitoMass_24hr: Apredica 24-hour HepG2 Assay for Mitochondrial Mass (AID 2282912); conditions: high-content imaging, actives raise or lower the signal
# Summary of the method: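 HepG2, 24 hr dosing, 10 concentrations 0.39–200 uM in duplicate, DMSO 0.5% final. MitoTracker Red CMXRos 250 nM, 30 min pre-fix; 3.7% formaldehyde fix. Imaging-based fluorescence intensity; gain/loss fit vs DMSO baseline.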
# [14] = APR_HepG2_p53Act_24hr: Apredica 24-hour HepG2 Assay for p53 Activation (AID 2282913); conditions: high-content imaging, actives raise or lower the signal;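 also: p53 protein immunofluorescence averaged per cell in HepG2 with Hoechst nuclei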
# Summary of the method: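 Human HepG2 liver cells; 24 hr cpd treatment, 0.39–200 uM, 0.5% DMSO final. Fixed in 3.7% formaldehyde, permeabilized with 0.5% Triton X-100, stained with anti-p53/Cy5 plus Hoechst 33342. Six images per well at 20x; gain or loss vs DMSO.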
# [15] = APR_HepG2_CellCycleArrest_72hr: Apredica 72-hour HepG2 Assay for Cell Cycle Arrest (AID 2282914); conditions: high-content imaging, actives raise or lower the signal
# Summary of the method: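 Read-out is Hoechst-stained nuclear DNA content measured by automated fluorescence imaging (20x, six images per well), fitted in both directions relative to DMSO. Human HepG2 liver cells received 0.39–200 uM compound for 72 hr at 0.5% v/v DMSO.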
# [16] = APR_HepG2_MitoticArrest_1hr: Apredica 1-hour HepG2 Assay for Mitotic Arrest (AID 2282672); conditions: high-content imaging, actives raise or lower the signal
# Summary of the method: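 Ten-point concentration series (0.39 to 200 uM, duplicates, 0.5% v/v DMSO) applied to human HepG2 liver cells for 1 hr. High-content imaging of phospho-histone H3 and Hoechst-stained nuclei after fixation and permeabilization; DMSO-normalised bidirectional fit.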
# [17] = APR_HepG2_MitoMembPot_1hr: Apredica 1-hour HepG2 Assay for Mitochondrial Membrane Potential (AID 2282675); conditions: imaging, actives raise or lower the signal
# Summary of the method: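 Mitochondrial membrane potential read as MitoTracker Red CMXRos intensity by automated imaging of fixed HepG2 cells. Dye at 250 nM for 30 min pre-fixation; compounds 0.39 to 200 uM for 1 hour, duplicate wells, 0.5% DMSO.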
# [18] = APR_HepG2_NuclearSize_24hr: Apredica 24-hour HepG2 Assay for Nuclear Size (AID 2282907); conditions: high-content imaging, actives raise or lower the signal
# Summary of the method: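 Read-out: nuclear diameter from Hoechst 33342 (2 ug/mL) imaging of fixed HepG2 cells, 20x, six fields/well. Compounds ran at 0.39–200 uM for 24 hr, 0.5% DMSO final. Gain or loss was fitted bidirectionally relative to the DMSO baseline.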
# [19] = APR_HepG2_StressKinase_1hr: Apredica 1-hour HepG2 Assay for Stress Kinase (AID 2282906); conditions: HepG2 stress kinase (phospho-c-Jun) imaging, actives raise or lower the signal
# Summary of the method: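 High-content imaging of phospho-c-Jun immunostaining (with Hoechst nuclear identification) after a 1 h exposure of HepG2 cells to 10 concentrations from 0.39 to 200 uM, final DMSO 0.5%. Fitted bidirectionally against DMSO.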
smiles,measurement,setting,value
Clc1nc(Cl)nc(Nc2ccccc2Cl)n1,outcome,[1],inactive
same,outcome,[2],inactive
same,outcome,[3],inactive
same,outcome,[4],inactive
same,outcome,[5],inactive
same,outcome,[6],inactive
same,outcome,[7],inactive
same,outcome,[8],inactive
same,outcome,[9],inactive
same,outcome,[10],inactive
same,outcome,[11],inactive
same,outcome,[12],inactive
same,outcome,[13],inactive
same,outcome,[14],inactive
same,outcome,[15],inactive
C=C(C)CN(CC)c1c([N+](=O)[O-])cc(C(F)(F)F)cc1[N+](=O)[O-],outcome,[1],inactive
same,outcome,[2],inactive
same,outcome,[3],inactive
same,outcome,[4],inactive
same,outcome,[5],inactive
same,outcome,[16],inactive
same,outcome,[6],inactive
same,outcome,[7],inactive
same,outcome,[8],inactive
same,outcome,[9],inactive
same,outcome,[10],inactive
same,outcome,[11],inactive
same,outcome,[12],inactive
same,outcome,[13],inactive
same,outcome,[14],inactive
same,outcome,[15],inactive
CCOP(=S)(OCC)Oc1nc(Cl)n(C(C)C)n1,outcome,[1],inactive
same,outcome,[2],inactive
same,outcome,[3],inactive
same,outcome,[5],inactive
same,outcome,[16],inactive
same,outcome,[6],inactive
same,outcome,[7],inactive
same,outcome,[17],inactive
same,outcome,[8],inactive
same,outcome,[9],inactive
same,outcome,[11],inactive
same,outcome,[12],inactive
same,outcome,[13],inactive
same,outcome,[14],inactive
same,outcome,[15],inactive
CCNP(=S)(OC)O/C(C)=C/C(=O)OC(C)C (stereo not given),outcome,[1],inactive
same,outcome,[2],inactive
same,outcome,[3],inactive
same,outcome,[4],inactive
same,outcome,[5],inactive
same,outcome,[6],inactive
same,outcome,[7],inactive
same,outcome,[17],inactive
same,outcome,[8],inactive
same,outcome,[18],inactive
same,outcome,[9],inactive
same,outcome,[11],inactive
same,outcome,[12],inactive
same,outcome,[13],inactive
same,outcome,[14],inactive
same,outcome,[15],inactive
CCCN(CC)CC1COC2(CCC(C(C)(C)C)CC2)O1 (stereo not given),outcome,[1],inactive
same,outcome,[2],inactive
same,outcome,[3],inactive
same,outcome,[5],inactive
same,outcome,[16],inactive
same,outcome,[6],inactive
same,outcome,[7],inactive
same,outcome,[8],inactive
same,outcome,[18],inactive
same,outcome,[9],inactive
same,outcome,[11],inactive
same,outcome,[12],inactive
same,outcome,[13],inactive
same,outcome,[14],inactive
same,outcome,[15],inactive
CCCCC(O)(Cn1cncn1)c1ccc(Cl)cc1Cl (stereo not given),outcome,[1],inactive
same,outcome,[2],inactive
same,outcome,[3],inactive
same,outcome,[5],inactive
same,outcome,[6],inactive
same,outcome,[7],inactive
same,outcome,[8],inactive
same,AC50,[9],88 µM (active)
same,outcome,[11],inactive
same,outcome,[12],inactive
same,outcome,[13],inactive
same,AC50,[14],105 µM (active)
same,outcome,[15],inactive
CCOc1cc(C(C)(C)C)ccc1C1COC(c2c(F)cccc2F)=N1 (stereo not given),outcome,[1],inactive
same,outcome,[2],inactive
same,outcome,[3],inactive
same,outcome,[6],inactive
same,outcome,[7],inactive
same,AC50,[17],100 µM (active)
same,outcome,[8],inactive
same,outcome,[19],inactive
same,outcome,[18],inactive
same,outcome,[9],inactive
same,outcome,[10],inactive
same,outcome,[11],inactive
same,AC50,[12],93.3 µM (active)
same,outcome,[13],inactive
same,outcome,[15],inactive
COC(=O)NS(=O)(=O)c1ccc(N)cc1,outcome,[1],inactive
same,outcome,[2],inactive
same,outcome,[3],inactive
same,outcome,[4],inactive
same,outcome,[5],inactive
same,outcome,[6],inactive
same,outcome,[7],inactive
same,outcome,[17],inactive
same,outcome,[8],inactive
same,outcome,[9],inactive
same,outcome,[11],inactive
same,outcome,[12],inactive
same,outcome,[13],inactive
same,outcome,[14],inactive
same,outcome,[15],inactive
